Consider one sequence from PMC7862700, “An all-to-all approach to the identification of sequence-specific readers for epigenetic DNA modifications on cytosine”.

What all share (assay): DAPPL (digital affinity profiling via proximity ligation, sequencing); 10 mM Tris-HCl pH 7.5, 50 mM NaCl, 1 mM DTT, 4% glycerol, room temperature, 30 min; GST-TFs on glutathione beads, 16-mer random dsDNA library, 0.1% formaldehyde crosslink after washing; high values mean tight binding
Settings in all cases: protein: recombinant; tags: N-terminal GST; dsDNA, one strand shown

Assay [1] has as its target T1, FLI1 (Homo sapiens, UniProt Q01543 1-452).
T1 sequence: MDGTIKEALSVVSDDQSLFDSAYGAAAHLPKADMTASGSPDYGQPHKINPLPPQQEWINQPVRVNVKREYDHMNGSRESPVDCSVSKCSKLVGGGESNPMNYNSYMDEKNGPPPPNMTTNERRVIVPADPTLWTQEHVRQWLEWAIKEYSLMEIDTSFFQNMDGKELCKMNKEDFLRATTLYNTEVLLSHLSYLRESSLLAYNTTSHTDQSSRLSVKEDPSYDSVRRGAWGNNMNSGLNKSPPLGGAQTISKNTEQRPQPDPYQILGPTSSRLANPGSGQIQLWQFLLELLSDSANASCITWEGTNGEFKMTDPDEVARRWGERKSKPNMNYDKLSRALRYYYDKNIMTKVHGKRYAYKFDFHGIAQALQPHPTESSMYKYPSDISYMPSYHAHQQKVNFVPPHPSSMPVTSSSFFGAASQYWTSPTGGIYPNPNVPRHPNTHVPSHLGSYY
A digest of the protocol:
(§1)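 Each value of binding signal is a hexamer's read frequency for a factor divided by the same hexamer's frequency in the tag-only sample. Barcoded, bead-captured GST fusions of human transcription factors made in yeast were pooled with that sample and incubated with 200 nmole of a random double-stranded 16-mer DNA library in Tris/NaCl/DTT/glycerol buffer at room temperature for 30 min. Washing, 0.1% formaldehyde crosslinking, proximity ligation, PCR and Illumina NextSeq500 sequencing followed.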

The target in assay [2] is T2, ELK1 (Homo sapiens, UniProt P19419 1-428).
T2 sequence: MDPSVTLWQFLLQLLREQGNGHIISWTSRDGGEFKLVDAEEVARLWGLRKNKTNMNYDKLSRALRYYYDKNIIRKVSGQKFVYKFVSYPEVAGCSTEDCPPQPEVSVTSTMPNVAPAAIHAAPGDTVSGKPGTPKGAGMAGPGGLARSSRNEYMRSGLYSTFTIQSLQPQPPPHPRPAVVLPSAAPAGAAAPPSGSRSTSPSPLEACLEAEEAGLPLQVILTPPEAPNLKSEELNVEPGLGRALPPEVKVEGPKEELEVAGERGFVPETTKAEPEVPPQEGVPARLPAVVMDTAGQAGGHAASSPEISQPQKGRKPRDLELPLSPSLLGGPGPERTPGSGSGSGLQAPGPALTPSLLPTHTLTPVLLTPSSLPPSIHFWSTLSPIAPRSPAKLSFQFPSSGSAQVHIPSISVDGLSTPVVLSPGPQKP
A digest of the protocol: as §1

In assay [3] the target is T3, GABPA (Homo sapiens, UniProt Q06546 1-454).
T3 sequence: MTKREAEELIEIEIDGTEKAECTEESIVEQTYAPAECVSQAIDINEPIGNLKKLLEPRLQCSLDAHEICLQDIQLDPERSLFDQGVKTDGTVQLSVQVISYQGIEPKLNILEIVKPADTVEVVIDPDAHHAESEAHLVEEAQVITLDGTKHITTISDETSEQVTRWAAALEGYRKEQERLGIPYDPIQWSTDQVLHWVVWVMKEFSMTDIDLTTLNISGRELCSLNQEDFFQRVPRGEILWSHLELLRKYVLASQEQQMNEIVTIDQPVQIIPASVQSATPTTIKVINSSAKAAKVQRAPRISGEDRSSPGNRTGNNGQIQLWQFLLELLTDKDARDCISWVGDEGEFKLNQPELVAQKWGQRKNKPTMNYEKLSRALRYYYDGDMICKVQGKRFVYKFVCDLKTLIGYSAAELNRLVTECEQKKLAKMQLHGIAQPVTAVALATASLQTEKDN
A digest of the protocol:
as §1

Assay [4] concerns the target ELF1 (Homo sapiens, UniProt P32519 1-619). A digest of the protocol: as §1
For assay [5], the target named is T4, EHF (Homo sapiens, UniProt Q9NZC4 1-300).
T4 sequence: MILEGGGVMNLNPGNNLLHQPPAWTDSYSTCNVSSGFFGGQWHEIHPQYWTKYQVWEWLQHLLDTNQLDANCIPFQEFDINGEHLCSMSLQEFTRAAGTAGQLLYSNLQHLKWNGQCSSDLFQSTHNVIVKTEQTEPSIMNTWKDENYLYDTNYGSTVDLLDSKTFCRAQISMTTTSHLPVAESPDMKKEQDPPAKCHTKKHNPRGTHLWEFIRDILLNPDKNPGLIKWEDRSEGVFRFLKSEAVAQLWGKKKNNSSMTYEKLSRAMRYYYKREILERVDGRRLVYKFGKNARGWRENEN
An outline of the steps: as §1

For assay [6], the target named is SPI1 (Homo sapiens, UniProt P17947 1-270). An outline of the steps:
as §1

Assay [7] addresses SPIB (Homo sapiens, UniProt Q01892 1-262). An outline of the steps: as §1
For assay [8], the target named is T5, FEV (Homo sapiens, UniProt Q99581 1-238).
T5 sequence: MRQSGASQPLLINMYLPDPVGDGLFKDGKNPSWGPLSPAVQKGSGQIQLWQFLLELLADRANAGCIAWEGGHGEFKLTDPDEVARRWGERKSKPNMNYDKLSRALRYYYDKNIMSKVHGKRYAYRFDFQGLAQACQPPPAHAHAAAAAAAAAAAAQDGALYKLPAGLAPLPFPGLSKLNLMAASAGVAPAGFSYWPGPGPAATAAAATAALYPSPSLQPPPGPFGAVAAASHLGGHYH
A digest of the protocol:
as §1

The target in assay [9] is T6, SPIC (Homo sapiens, UniProt Q8N5J4 1-248).
T6 sequence: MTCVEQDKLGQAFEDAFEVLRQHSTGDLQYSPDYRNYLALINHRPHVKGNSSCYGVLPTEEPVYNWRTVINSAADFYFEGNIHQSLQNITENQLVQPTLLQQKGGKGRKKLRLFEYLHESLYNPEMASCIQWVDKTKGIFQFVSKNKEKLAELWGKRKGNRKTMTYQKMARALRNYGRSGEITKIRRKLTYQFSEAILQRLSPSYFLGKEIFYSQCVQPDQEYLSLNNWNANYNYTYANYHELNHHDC
An outline of the steps:
as §1

Assay [10] addresses ELF4 (Homo sapiens, UniProt Q99607 1-663). A digest of the protocol: as §1
Assay [11] concerns the target T7, ELK4 (Homo sapiens, UniProt P28324-2 1-405).
T7 sequence: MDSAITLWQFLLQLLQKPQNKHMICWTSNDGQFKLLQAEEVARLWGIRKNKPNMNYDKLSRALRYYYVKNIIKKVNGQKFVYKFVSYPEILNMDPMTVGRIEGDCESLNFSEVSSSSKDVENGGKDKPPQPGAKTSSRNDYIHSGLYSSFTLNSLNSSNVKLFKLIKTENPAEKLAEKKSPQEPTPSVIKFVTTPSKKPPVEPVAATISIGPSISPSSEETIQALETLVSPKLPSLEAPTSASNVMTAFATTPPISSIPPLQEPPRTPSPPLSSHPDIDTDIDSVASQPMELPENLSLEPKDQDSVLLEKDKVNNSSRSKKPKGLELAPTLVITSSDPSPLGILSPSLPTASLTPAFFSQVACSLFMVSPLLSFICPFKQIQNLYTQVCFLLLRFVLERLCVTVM
An outline of the steps:
as §1

Assay [12] deals with T8, ETV2 (Homo sapiens, UniProt O00321 1-342).
T8 sequence: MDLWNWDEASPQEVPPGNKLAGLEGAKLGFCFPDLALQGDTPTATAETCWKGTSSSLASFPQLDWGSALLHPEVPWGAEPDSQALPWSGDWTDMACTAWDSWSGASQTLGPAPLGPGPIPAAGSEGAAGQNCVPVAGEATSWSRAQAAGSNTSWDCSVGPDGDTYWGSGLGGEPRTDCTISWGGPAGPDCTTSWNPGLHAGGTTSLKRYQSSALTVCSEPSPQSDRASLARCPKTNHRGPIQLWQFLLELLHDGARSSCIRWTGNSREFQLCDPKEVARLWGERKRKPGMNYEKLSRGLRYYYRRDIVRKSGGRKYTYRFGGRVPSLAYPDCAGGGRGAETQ
A digest of the protocol: as §1

Assay [13] deals with T9, ERF (Homo sapiens, UniProt P50548 1-548).
T9 sequence: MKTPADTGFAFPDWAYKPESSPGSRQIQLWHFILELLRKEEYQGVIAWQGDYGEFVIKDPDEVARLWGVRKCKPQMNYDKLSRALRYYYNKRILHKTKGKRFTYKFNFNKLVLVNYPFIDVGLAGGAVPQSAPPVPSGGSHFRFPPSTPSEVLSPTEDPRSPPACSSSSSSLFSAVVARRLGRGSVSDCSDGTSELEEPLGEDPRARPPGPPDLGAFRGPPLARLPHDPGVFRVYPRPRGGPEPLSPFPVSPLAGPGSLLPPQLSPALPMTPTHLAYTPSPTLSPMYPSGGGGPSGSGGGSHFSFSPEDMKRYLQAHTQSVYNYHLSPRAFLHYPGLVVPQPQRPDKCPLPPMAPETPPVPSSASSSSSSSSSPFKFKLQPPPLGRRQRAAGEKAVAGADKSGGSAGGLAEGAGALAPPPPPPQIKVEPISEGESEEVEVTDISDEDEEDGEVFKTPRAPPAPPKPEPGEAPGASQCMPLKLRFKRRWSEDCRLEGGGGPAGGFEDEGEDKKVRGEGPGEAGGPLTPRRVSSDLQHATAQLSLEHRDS
An outline of the steps: as §1

Assay [14] addresses T10, ETV3L (Homo sapiens, UniProt Q6ZN32 1-361).
T10 sequence: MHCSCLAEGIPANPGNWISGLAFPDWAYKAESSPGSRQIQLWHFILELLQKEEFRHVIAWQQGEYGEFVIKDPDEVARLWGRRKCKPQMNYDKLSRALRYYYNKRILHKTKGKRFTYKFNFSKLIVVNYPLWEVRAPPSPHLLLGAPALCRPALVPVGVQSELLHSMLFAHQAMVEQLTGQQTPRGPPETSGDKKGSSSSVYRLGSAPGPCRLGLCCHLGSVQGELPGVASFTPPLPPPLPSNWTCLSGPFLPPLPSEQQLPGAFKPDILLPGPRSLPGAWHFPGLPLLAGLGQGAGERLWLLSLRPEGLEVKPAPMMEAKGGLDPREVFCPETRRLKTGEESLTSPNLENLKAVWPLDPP
An outline of the steps:
as §1

Assay [15] addresses T11, ETS2 (Homo sapiens, UniProt P15036 1-469).
T11 sequence: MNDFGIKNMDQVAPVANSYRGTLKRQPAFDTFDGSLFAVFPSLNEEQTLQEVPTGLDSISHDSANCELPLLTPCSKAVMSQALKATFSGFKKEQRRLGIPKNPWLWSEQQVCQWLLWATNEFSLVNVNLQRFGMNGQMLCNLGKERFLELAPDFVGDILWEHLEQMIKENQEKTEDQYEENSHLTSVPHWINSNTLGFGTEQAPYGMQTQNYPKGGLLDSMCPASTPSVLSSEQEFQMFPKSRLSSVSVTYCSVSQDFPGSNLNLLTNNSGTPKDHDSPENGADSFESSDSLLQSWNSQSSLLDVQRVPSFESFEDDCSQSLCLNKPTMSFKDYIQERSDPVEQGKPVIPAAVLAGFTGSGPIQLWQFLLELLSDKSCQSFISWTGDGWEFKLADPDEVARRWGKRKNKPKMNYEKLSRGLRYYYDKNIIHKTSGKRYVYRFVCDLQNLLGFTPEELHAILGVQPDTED
An outline of the steps:
as §1

The target in assay [16] is ETV6 (Homo sapiens, UniProt P41212 1-452). An outline of the steps:
as §1

Sequence of ELF1 (P32519 whole entry): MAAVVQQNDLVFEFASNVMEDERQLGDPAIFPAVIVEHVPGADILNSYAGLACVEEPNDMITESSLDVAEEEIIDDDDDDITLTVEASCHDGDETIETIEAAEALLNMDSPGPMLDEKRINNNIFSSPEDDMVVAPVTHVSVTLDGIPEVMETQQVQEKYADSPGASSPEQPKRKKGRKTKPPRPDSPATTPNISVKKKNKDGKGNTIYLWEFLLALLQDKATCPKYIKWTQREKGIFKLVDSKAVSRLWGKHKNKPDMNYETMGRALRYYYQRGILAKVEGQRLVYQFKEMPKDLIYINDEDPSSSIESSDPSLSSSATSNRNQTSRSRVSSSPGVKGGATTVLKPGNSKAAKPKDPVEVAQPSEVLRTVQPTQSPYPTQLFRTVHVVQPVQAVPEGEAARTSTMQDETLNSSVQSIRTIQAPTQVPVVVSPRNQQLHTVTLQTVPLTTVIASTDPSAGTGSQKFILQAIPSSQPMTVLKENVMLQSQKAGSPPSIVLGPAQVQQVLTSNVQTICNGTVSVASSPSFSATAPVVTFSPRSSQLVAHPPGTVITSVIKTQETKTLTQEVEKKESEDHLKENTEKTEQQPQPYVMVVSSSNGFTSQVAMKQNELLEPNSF
Sequence of ETV6 (P41212 whole entry): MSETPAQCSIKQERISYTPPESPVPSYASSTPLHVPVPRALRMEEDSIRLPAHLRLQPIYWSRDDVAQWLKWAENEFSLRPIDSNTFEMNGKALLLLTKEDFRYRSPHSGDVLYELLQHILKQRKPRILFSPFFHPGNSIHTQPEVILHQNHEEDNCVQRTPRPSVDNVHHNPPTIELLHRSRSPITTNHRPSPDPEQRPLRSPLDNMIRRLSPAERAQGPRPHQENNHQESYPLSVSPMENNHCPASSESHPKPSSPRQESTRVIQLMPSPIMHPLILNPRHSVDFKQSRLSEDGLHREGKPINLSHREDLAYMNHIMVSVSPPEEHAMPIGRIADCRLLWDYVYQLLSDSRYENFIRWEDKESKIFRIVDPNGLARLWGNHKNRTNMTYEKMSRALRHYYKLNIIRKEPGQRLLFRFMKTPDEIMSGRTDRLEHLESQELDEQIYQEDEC
Sequence of ELF4 (Q99607 whole entry): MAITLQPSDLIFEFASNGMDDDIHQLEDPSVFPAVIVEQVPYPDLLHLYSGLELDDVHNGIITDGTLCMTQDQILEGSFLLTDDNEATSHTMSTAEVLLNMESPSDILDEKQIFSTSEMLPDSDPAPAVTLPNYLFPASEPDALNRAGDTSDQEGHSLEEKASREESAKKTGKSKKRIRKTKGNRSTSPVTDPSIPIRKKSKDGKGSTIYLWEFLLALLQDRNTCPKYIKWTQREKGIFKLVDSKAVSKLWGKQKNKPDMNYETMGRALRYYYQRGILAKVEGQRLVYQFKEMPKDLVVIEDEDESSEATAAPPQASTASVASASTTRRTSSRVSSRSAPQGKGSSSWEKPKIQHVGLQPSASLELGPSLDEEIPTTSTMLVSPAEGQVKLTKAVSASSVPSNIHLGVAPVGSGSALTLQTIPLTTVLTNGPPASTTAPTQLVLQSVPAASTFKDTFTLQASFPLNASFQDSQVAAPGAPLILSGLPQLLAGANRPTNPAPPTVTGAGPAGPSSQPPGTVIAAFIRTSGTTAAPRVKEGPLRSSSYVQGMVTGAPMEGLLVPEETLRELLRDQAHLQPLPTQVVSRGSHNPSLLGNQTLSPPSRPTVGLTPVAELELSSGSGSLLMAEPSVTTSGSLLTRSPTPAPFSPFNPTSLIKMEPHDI
Sequence of SPIB (Q01892 whole entry): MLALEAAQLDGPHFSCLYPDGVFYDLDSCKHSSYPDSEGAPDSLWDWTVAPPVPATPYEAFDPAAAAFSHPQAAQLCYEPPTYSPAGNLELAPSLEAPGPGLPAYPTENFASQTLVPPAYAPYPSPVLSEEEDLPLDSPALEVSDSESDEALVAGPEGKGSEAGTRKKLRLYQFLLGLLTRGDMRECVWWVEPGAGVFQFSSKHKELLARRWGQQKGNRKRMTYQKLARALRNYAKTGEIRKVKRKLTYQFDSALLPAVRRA

GCTGCA: the binding signal was 1.09 fold enrichment (6-mer frequency, TF over GST control) in [1]; 1.07 fold enrichment (6-mer frequency, TF over GST control) in [2]; 1.05 fold enrichment (6-mer frequency, TF over GST control) in [3]; 1.05 fold enrichment (6-mer frequency, TF over GST control) in [4]; 1.08 fold enrichment (6-mer frequency, TF over GST control) in assay [5]; 1 fold enrichment (6-mer frequency, TF over GST control) in assay [6]. Also, the binding signal in assay [7] is 1.07 fold enrichment (6-mer frequency, TF over GST control); in assay [8], 1.01 fold enrichment (6-mer frequency, TF over GST control); in assay [9], 1.09 fold enrichment (6-mer frequency, TF over GST control); in assay [10], 1.05 fold enrichment (6-mer frequency, TF over GST control); in assay [11], 1.08 fold enrichment (6-mer frequency, TF over GST control); in assay [12], 1.01 fold enrichment (6-mer frequency, TF over GST control). The binding signal in assay [13] was 1.2 fold enrichment (6-mer frequency, TF over GST control); in [14], 1.11 fold enrichment (6-mer frequency, TF over GST control); in assay [15] it was 1.07 fold enrichment (6-mer frequency, TF over GST control); in assay [16] it was 1 fold enrichment (6-mer frequency, TF over GST control).
